# According to the supplement of paper PMC11417369:
# Whole data set: some 25,000 sequences, median “ln(normalized median fluorescence intensity)” near 7.1, cut for the highest 2% near 10. What follows is part of a selection rich in the highest values, with near analogues and random picks from the rest.
# Test system: PfSIP2 AP2 domain 1 (GST-tagged)
# Experiment: gcPBM binding intensity (ln(normalized median fluorescence intensity)); higher = stronger DNA binding
# Method in brief: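 Plasmodium falciparum DNA-binding domains carrying a GST tag were expressed in E. coli and applied for 1 h, at about 25 μg on average, to an Agilent 4 × 180k array. The array held primer-extended double-stranded 36-bp intergenic genomic probes together with negative controls, and binding took place in 1× PBS with 1% milk, 0.2 mg/ml BSA, 0.5% salmon testes DNA and 0.03% Triton X-100. An Alexa488 anti-GST antibody detected bound protein, and the array was scanned at 488 nm. Binding intensity is taken as the highest Masliner-normalised natural-log median intensity across replicate spots of either probe orientation.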
row,Sequence,gcPBM binding intensity (ln)
1,TTTTTTGTTTGAATGGTGCATTTTGTAATTATATTT,10.6
2,AAACAGAAGACATATACACACATACAAAAAAGTGCA [CACACA_site4699],7.62
3,AAGAAAATATAAAATGCACACTATAAATTGTATATA [CACACA_site7928],7.84
4,TTCATTAAAATTATTACACACAGTTCTTCAACCAAA [CACACA_site3504],6.84
5,ACAAATACAAAAAAAGGTACACACATAATATATTTA [XGTACX_site5515],7.04
6,ATGAATAAATAGGTCACACACAAATATATATAAATA [CACACA_site2416],6.98
7,ACGTAAACATGTAGAAGGCATTACACAATGGTATAC [TGCATGCA_negctrl_site512],6.75
8,TATTTTCTCGTTTGCATGCACCTTATTTTATGTGGT [GTGCAC_site9470],10.8
9,TCTTATGAATATCCCCGTACACATATATTTCTTATA [XGTACX_site6877],7.22
10,TTTTGTTATTTTGAAGTGCACTTTCCACTTAATATA,11
11,TATATAATAAGATATGCATGCACATGTAAAATGAAT [TGCATGCA_site499],8.94
12,TAAATTATAATATGCACACAAAATGTTATATTAAAA [CACACA_site376],7.01
13,ATATATATTAATAGTTGTACTATTATAATATTACAA [XGTACX_site1213],7
14,TATATATTCATAAAGTGTACATGTTTATATATATAT [XGTACX_site7585],8.48
15,AAAAAAAAAAAAAGAACACACACAGTGCACATTCGG [CACACA_site8163],10.6
16,TTTTTTATTTTGTGCACACACATAAAAATATATATA [CACACA_site761],9.42
17,CATTTTGTAAGATATGCACACATGGATCATATTTTA [CACACA_site423],6.94
18,TTTTTTGTTATGCGGGTGCATATAATAATGTGATGA,10.8
19,ATATCGTTATTTTTATGTACTAAAATATTTAATTAT [XGTACX_site3516],7.09
20,ATATTATAATTGAAGGTGCAAAATGTAATATAGATA [GTGCAC_site9661],10.6
21,CATAAAAATGAACATACACACATATATTTATTTATA [CACACA_site7222],6.85
22,CATATTTACATTAAGTGTACTTATGAATATATATAC [XGTACX_site7962],7.03
23,TTCTATGCATTTATAGTGCATGTAAAATATAAGATA [GTGCAC_site9466],10.9

row,Sequence,gcPBM binding intensity (ln)
1,TACAAATATATATGCACACACATATACATACAGATA [CACACA_site5238],7.27
2,TTTTTTTTTTTCTTTGCACACAGATAACTTGAAATT [CACACA_site2184],7.2
3,GGACTTAAATAAAATGGTACAGAATTTATATATATT [XGTACX_site8214],6.83
4,AAATATATTTTACATTGTACATGAATAAACTATAAA [XGTACX_site2080],7.05
5,AAAAAAAAAAAAAGCACACATATAAATATGAATAAA [CACACA_site1393],7.18
6,AACATACCCATATACACACACACATAAATACAGATA [CACACA_site4744],7.3
7,TTTATCTAAATATGTGTGCACTCGTTAATTTTTTTT,10.5
8,AATAAAAATAATATAGTGCATAATATAAGGAAAAAA,9.36
9,TTTTGTTACTTTTATGTGCACTTATAAAACGAACTA [GTGCAC_site9551],10.3
10,TCATATTTCCATAGGAGTACATAAAAAAAATAATAT [XGTACX_site7601],7.06
11,AATTTATTTTTAAAAAGTACATACTTAAGAAAACGA [XGTACX_site3660],7.59
12,TCAAAAGAATAATTGGTGCAAATTATATAATATAAT [GTGCAC_site9804],10.2
13,TCTTTCAATATTAATGCATGTTAATAATAAATTTTA [TGCATGCA_site448],6.89
14,CATATAAAAATGTGCACACACACACCCATATATATT [CACACA_site1526],9.06
15,AAAATATAATATATTGCACACAAAAAGTGAATTATT [CACACA_site8489],6.95
16,TATAATAAAATTTTTACACACTTTAAAAAAAAAAAA [CACACA_site524],6.88
17,TATGTTTTTACGTGTGTGCACTTTGTAGAGATAAGT,10.7
18,CCATTTTAAATATGCACACAGATGCACTAACCCATT [CACACA_site1883],10.7
19,AAAAGACATTTTTTTTTATAAATACACACGTACGTG [TGCATGCA_negctrl_site281],6.95
20,AAGATAATTACGCACACACACACACGCCCACAACTA [CACACA_site7255],7.34
21,AATAAGTAACAAAATACACACATATAGGTAATTATA [CACACA_site6949],6.83
22,AACAAAGAAAATACATGTACAAAAAATATTAACGAA [XGTACX_site287],7.22
23,ACTTTTTTTTTGTGTGTGCACTCGATTATATACATA [GTGCAC_site9846],10.3
